# Luc counter: blocks Kinase-Glo luciferase, a counter-screen artifact; Q27757; Kinase-Glo luciferase, ATP luminescence, 8 min; Potency, µM (top dose mostly 38.3 µM), inactives show at the highest dose activity change, negative = inhibition, usual class: inhibitors; actives 0.28% (n = 200,000); further: on the % scale 0 is the no-effect control and ±100 the full control effect; nearly all actives have a fitted effect of over 60% in size
#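 Kinase-Glo luciferase light output from ATP and luciferin was measured with 10 uM ATP, within the enzyme's linear range. Buffer: 50 mM imidazole pH 7.2, 50 mM KCl, 7 mM MgCl2, 0.01% Tween 20, 0.05% BSA; luminescence read after 8 min at ambient temperature.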
# ALDH1A1 block: inhibitors of human aldehyde dehydrogenase 1A1. actives 7.3% (n = 220,000). Potency, µM (titrated, usually from 75.3 µM), for the others: at the highest dose activity, negative = inhibition, most hits filed as inhibitors. Purified ALDH1A1, NADH fluorescence, propionaldehyde substrate. P00352. AID 1030; active means well fitted inhibition curve with a large enough effect, not every such curve was filed as active; inconclusive means small, poorly fitted or top-dose-only effect, or another doubt; inactive means no such curve, though single readings can be large or run the other way;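 further: plate controls were no enzyme wells and a reference inhibitor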
# HTT ATP protect: protects HTT-Q103 PC12 cells, measured by ATP | PC12 HTT-Q103 induced, cytoprotection, ATP luminescence, 40 h | Potency, µM (series often up to 56.4 µM), for inactives: cytoprotection (ATP increase), usual class: activators | actives 0.14% (n = 230,000); further: % of control where 0% means no effect; nearly all actives have a fitted effect of over 45% in size
#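 PC12 cells stably carrying ecdysone-inducible Htt exon 1 (Q103)–GFP were induced with 100 nM tebufenozide (final) alongside library compounds in a dose series. Cytoprotection was scored as retained ATP by ATPlite luminescence.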
# HTT aggregate: mutant huntingtin aggregation inhibition; PC12 HttQ103-GFP aggregates, Acumen cytometry, 40 h; AID 1688; actives 1.1% (n = 220,000); Potency, µM (doses to about 46.1 µM), for inactives: at the highest dose activity change, negative = inhibition, usual class: inhibitors; further: on the % scale 0 is the no-effect control and ±100 the full control effect; nearly all actives have a fitted effect of over 60% in size
#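 Quantitative HTS on tebufenozide-induced (100 nM) PC12 cells stably expressing polyQ103 Huntingtin exon 1–GFP. Reduction of bright GFP aggregates, detected by laser scanning cytometry after lysis, identified actives across the titration.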
# Lamin A splicing: modulators of lamin A splicing; HeLa LMNA splicing GFP/RFP minigene ratio, 48 h; Potency, µM (highest dose often 46.1 µM), for the others: top-dose ratio change, negative = inhibition, usual class: inhibitors; actives 0.01% (n = 200,000); AID 1487; active means well fitted inhibition curve with a large enough effect in the signal ratio, with a control signal flat, not every such curve was filed as active; inconclusive means small, poorly fitted or top-dose-only effect, or effect the other way, or a change in a side signal; the % refers to the signal ratio; further: on the % scale 0 is the no-effect control and ±100 the full control effect
#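 S3 HeLa cells stably expressing lamin A-EGFP splicing minigene plus DsRed2, 600 cells/well, 48 h compound exposure at 37C. Laser-scanning cytometry; analysed as GFP (500-530 nm)/RFP (575-640 nm) total intensity ratio; 0.5% DMSO vehicle.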
# HPGD block: HPGD (human) dehydrogenase inhibition. AID 894. P15428. actives 4.3% (n = 150,000). purified HPGD, NADH fluorescence kinetic, PGE2 substrate. Potency, µM, without a hit: at the highest dose activity change, negative = inhibition, usual class: inhibitors; active means well fitted inhibition curve with a large enough effect, not every such curve was filed as active; inconclusive means small, poorly fitted or top-dose-only effect, or another doubt; inactive means no such curve, though single readings can be large or run the other way; further: on the % scale 0 is the no-effect control and ±100 the full control effect
# Target sequence (P15428 whole entry, looked up): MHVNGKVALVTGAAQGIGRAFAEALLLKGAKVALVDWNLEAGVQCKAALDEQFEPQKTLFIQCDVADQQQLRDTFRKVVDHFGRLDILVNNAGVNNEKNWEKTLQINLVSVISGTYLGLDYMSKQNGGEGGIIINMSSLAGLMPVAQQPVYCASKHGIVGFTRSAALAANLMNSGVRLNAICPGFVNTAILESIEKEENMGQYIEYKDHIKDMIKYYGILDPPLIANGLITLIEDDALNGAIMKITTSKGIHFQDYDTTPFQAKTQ
#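 20 nM HPGD preincubated 15 min at room temperature with compound in 50 mM Tris-HCl pH 8, 0.01% Tween 20. Started with 1 mM NAD+ and 30 uM prostaglandin E2; NADH fluorescence (360/450 nm) read 5 times over 30-s intervals, last minus first.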
# * marks the source's active call; other numbers are inactive results; ? = inconclusive; · = not tested or not shown; [ ] = dose if it differs, or a comment. Compounds with a hit are over-represented: about 9% of the library has one in this group of screens. Unless noted, the call rests on the fitted dose curve; in most records, active means well fitted curve in the direction sought with a large enough effect; inconclusive means small, poorly fitted or top-dose-only effect, or another doubt; inactive means no such curve, though single readings can be large; an effect the other way counts as inactive or inconclusive. Potency means the concentration at half of the fitted maximal effect.
SMILES,Luc counter,ALDH1A1 block,HTT ATP protect,HTT aggregate,Lamin A splicing,HPGD block
NC1=NC(=O)CC(C(=O)Nc2cccc3ccccc23)S1 (configuration not stated),-1%,-13%,-19%,7%,7%[9.22 µM],·
O=[N+]([O-])c1ccc(N2CCN(C(=S)NCc3ccc(Cl)cc3)CC2)cc1,·,11µM*,-25%[10 µM],-7%[9.22 µM],·,·
COc1cccc(/C(C)=N/NC(=O)c2ccc(N(C)C)cc2)c1,-22%,?,-14%,31%,2%,-4%
CCOC(=O)N1CCN(C(=O)CNC(=O)c2nn(-c3ccc(OC)cc3)c(=O)c3ccccc23)CC1,2%,-7%,-6%[10 µM],-4%,-8%,3%
CCN(CC)C(=O)CSc1nc2ccccc2c(=O)[nH]1,4%,?,-12%,27%,-17%,8.9µM*
CC(C)CN(C(=O)COC(=O)c1ccc(-c2ccccc2)cc1)C1CCS(=O)(=O)C1 (configuration not stated),-4%,?,-2%,-6%,1%[46 µM],·
CCOCC(=O)Nc1nnc(COc2ccc(Cl)cc2)s1,-3%,3.5µM*,-35%,10%,?,11µM*
COC(=O)c1ccccc1NC(=O)C(C)Oc1ccccc1 (configuration not stated),-2%,7%,11%[10 µM],-13%,-1%,-5%
c1cn2cc(-c3ccc4c(c3)OCO4)nc2s1,-26%,8.9µM*,-79%,5%,9%,32µM*
COc1ccc2[nH]cc(CCNc3ccnc(-c4ccccc4Cl)n3)c2c1,·,25µM*,-19%,·,?,·
N#CCCCS(=O)(=O)c1nnnn1-c1ccc(Br)cc1,1%,20µM*,22%,·,·,-10%
Cc1ccc(-n2c(C)cc(C(=S)N3CCOCC3)c2C)cc1C,0%,28µM*,-62%,-13%,2%,5µM*
O=C(Cn1cccc1)NC1CCCCCC1,-5%,-2%,11%,0%,6%,14µM*
[O-][n+]1ccccc1SSc1cccc[n+]1[O-],·,·,-98%,5µM*,?,·
Cc1ccc(/C=N/NC(=O)CSc2nnc(-c3ccc(Cl)cc3)n2-c2ccc(Cl)cc2)o1,-2%,10µM*,10%[10 µM],8%,19%,-4%
O=C(NCc1ccccn1)c1ccc(=O)oc1,16%,?,-79%[10 µM],2.8µM*,0%,-22%
Cc1cc(N)c2ccccc2n1,-3%,-3%,-11%,-9%,·,·
O=C1CC(N2CCN(c3nc4ccccc4s3)CC2)C(=O)N1Cc1cccs1 (configuration not stated),4%,22µM*,11%,-20%,?,-2%
O=C(COC(=O)c1ccc(S(=O)(=O)N2CCCC2)cc1)Nc1ccc(N2CCOCC2)cc1,2%,-11%,-15%,5%,·,·
CCc1c(C)sc(NC(=O)c2cc(CC(C)C)on2)c1C#N,17%,?,-4%,-20%,-6%,-18%
Cn1nnc(NC(=O)CSc2ccc(Cl)cc2)n1,-2%,4%,-17%[10 µM],-3%,-10%,-13%
N=C1C(c2ccccc2)=C(O)CN1c1cccc(O)c1,·,6%,-24%,8%,·,·
CCOc1ccc(NS(=O)(=O)CC23CCC(CC2=O)C3(C)C)cc1 (configuration not stated),-4%,5%,13%,-13%,-8%,-5%
N/C(Cc1ccc(Cl)cc1Cl)=N\OC(=O)c1cccs1,5%,-5%,32%[10 µM],-7%,-8%,-16%
Cc1ccc(N2CC(C(=O)Nc3cc(C)ccc3F)CC2=O)cc1 (configuration not stated),-6%,-7%,-12%[10 µM],1%,?,-1%
N#C/C(=C/c1ccc(Sc2nc3ccccc3[nH]2)o1)c1ccccc1F,-1%,?,-34%,11µM*,?,?
Cc1nc(SCC(=O)c2ccc(F)c(F)c2)[nH]c(=O)c1Oc1ccc(Cl)cc1,·,·,3%[10 µM],-24%[9.22 µM],·,·

# Screens (PubChem)
